Reference: PubChem BioAssay (NCATS)
Results filed as inconclusive are left out. The source made the active and inactive calls. Unless noted, calls follow the shape of the dose curve; as a rule, active = well fitted curve in the direction sought with a large enough effect; inconclusive = small, poorly fitted or top-dose-only effect, or another doubt; inactive = no such curve, though single readings can be large; an effect the other way counts as inactive or inconclusive.

Tests used:
C33A = experiment: Primary qHTS to identify gynecologic anti-cancer compounds using libraries of approved drugs and bioactive compounds (AID 1345084); details: Gynecologic cancer cell panel viability, ATPlite luminescence, 48 h; series mostly up to 57.5 µM; also: % is scaled to controls: 0 for no effect and ±100 for the full control effect; nearly all actives have a fitted effect of over 55% in size
Method in brief: (§1)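 Cells, 1,000 per well, plated 16 h, then exposed 48 h at 37 C to compounds. Viability by ATPlite luminescence after 15 min at room temperature.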

CAOV3 = experiment: as above; details: Gynecologic cancer cell panel viability, ATPlite luminescence, 48 h; series mostly up to 57.5 µM
Method in brief: as §1

CASKI = experiment: as above; details: Gynecologic cancer cell panel viability, ATPlite luminescence, 48 h; series mostly up to 57.5 µM
Method in brief: as §1

Es-2 = experiment: as above; details: Gynecologic cancer cell panel viability, ATPlite luminescence, 48 h; series mostly up to 57.5 µM
Method in brief: as §1

HeLa = experiment: as above; details: Gynecologic cancer cell panel viability, ATPlite luminescence, 48 h; series mostly up to 57.5 µM
Method in brief: as §1

Hek293T = experiment: as above; details: Gynecologic cancer cell panel viability, ATPlite luminescence, 48 h, control line for the selectivity index; series mostly up to 57.5 µM
Method in brief: as §1

JEG-3 = experiment: as above; details: Gynecologic cancer cell panel viability, ATPlite luminescence, 48 h; series mostly up to 57.5 µM
Method in brief: as §1

OV90 = experiment: as above; details: Gynecologic cancer cell panel viability, ATPlite luminescence, 48 h; series mostly up to 57.5 µM
Method in brief: as §1

PA-1 = experiment: as above; details: Gynecologic cancer cell panel viability, ATPlite luminescence, 48 h; series mostly up to 57.5 µM
Method in brief: as §1

SKOV3 = experiment: as above; details: Gynecologic cancer cell panel viability, ATPlite luminescence, 48 h; series mostly up to 57.5 µM
Method in brief: as §1

Tov-21-G = experiment: as above; details: Gynecologic cancer cell panel viability, ATPlite luminescence, 48 h; series mostly up to 57.5 µM
Method in brief: as §1

Tov112D = experiment: as above; details: Gynecologic cancer cell panel viability, ATPlite luminescence, 48 h; series mostly up to 57.5 µM
Method in brief: as §1

[1] = target: Nuclear receptor subfamily 1 group I member 2 (Rattus norvegicus) (UniProt Q9R1A7); experiment: qHTS assay for small molecule activators of the rat pregnane X receptor (rPXR) signaling pathway (AID 651751; call rule not given here; also: 0% is about no effect); details: rPXR reporter cells, luciferase (One-Glo), 24 h
Nuclear receptor subfamily 1 group I member 2 (Rattus norvegicus), sequence (Q9R1A7 whole entry, looked up): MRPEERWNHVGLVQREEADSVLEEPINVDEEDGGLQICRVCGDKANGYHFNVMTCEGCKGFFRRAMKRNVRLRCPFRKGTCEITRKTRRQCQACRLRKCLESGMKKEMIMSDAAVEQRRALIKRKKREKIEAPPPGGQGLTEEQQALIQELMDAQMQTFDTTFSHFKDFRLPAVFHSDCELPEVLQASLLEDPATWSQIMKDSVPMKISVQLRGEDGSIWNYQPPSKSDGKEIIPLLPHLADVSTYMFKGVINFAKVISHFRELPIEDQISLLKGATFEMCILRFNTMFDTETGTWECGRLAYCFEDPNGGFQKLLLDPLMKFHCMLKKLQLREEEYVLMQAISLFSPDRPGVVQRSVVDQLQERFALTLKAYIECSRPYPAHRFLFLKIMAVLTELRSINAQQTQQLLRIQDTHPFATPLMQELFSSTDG

[2] = qHTS assay for small molecule activators of the human pregnane X receptor (PXR) signaling pathway (AID 720659; call rule not given here; also: 0% is about no effect)
[3] = qHTS assay to identify inhibitors of the type 1 interferon - major histocompatibility complex class I in skeletal muscle: Counter screen cell viability and HiBit confirmation (AID 1347412); details: iHSKM muscle cells + IFN-b, HiBiT or CellTiter-Glo, 24 h, at 45.9 µM (top of the series); also: % is scaled to controls: 0 for no effect and ±100 for the full control effect; nearly all actives have a fitted effect of over 60% in size
Method in brief: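 Luminescence read-out: Nano-Glo HiBiT lytic signal from C-terminally HiBiT-tagged HLA-B in CRISPR-edited human myoblasts, plus CellTiter Glo ATP as viability counter screen. IFN-beta 4.0 ng/ml; 24 hrs treatment at 37 C, 5% CO2.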

CC(=O)O[C@@H]1CC(C)=C2[C@H]1[C@H](C)CC[C@H]2/C=C(\C)C(=O)O
inactive: Potency (C33A) | Potency (CAOV3) | Potency (CASKI) | Potency (Es-2) | Potency (HeLa) | Potency (Hek293T) | Potency (JEG-3) | Potency (OV90) | Potency (PA-1) | Potency (SKOV3) | Potency (Tov-21-G) | Potency (Tov112D) | max response [1] -4.19% | outcome [2]

C[C@@H]1CCN(C(=O)N2CCCC2)C[C@@H]1N(C)c1ncnc2[nH]ccc12
inactive: Potency (C33A) | Potency (CAOV3) | Potency (CASKI) | Potency (Es-2) | Potency (HeLa) | Potency (Hek293T) | Potency (JEG-3) | Potency (OV90) | Potency (PA-1) | Potency (SKOV3) | Potency (Tov112D)

C=C(C(=O)O)[C@@H]1CC[C@@]2(C)CC[C@H](O)[C@@]2(C(C)=O)C1
inactive: Potency (C33A) | Potency (CAOV3) | Potency (CASKI) | Potency (Es-2) | Potency (HeLa) | Potency (Hek293T) | Potency (JEG-3) | Potency (OV90) | Potency (PA-1) | Potency (Tov-21-G) | Potency (Tov112D)

CC(C)=CCC/C(C)=C/CCC1(C)Oc2c(c(O)cc3c2CN(C(CCC(=O)O)C(=O)O)C3=O)CC1O (stereo not given)
inactive: Potency (C33A) | Potency (CAOV3) | Potency (CASKI) | Potency (Es-2) | Potency (HeLa) | Potency (Hek293T) | Potency (JEG-3) | Potency (OV90) | Potency (PA-1) | Potency (SKOV3) | Potency (Tov-21-G) | Potency (Tov112D)

O=C(Nc1ccccc1)N1CCN(Cc2ccc3ccccc3n2)CC1
inactive: Potency (C33A) | Potency (CAOV3) | Potency (CASKI) | Potency (Es-2) | Potency (HeLa) | Potency (Hek293T) | Potency (JEG-3) | Potency (OV90) | Potency (PA-1) | Potency (Tov-21-G) | Potency (Tov112D)

CC(C)(F)C[C@@H](N[C@@H](c1ccc(-c2ccc(S(C)(=O)=O)cc2)cc1)C(F)(F)F)C(=O)NC1(C#N)CC1
inactive: Potency (C33A) | Potency (CAOV3) | Potency (CASKI) | Potency (Es-2) | Potency (HeLa) | Potency (Hek293T) | Potency (JEG-3) | Potency (OV90) | Potency (PA-1) | Potency (SKOV3) | Potency (Tov-21-G) | Potency (Tov112D)

CC1(C)CCC2(C(=O)OC3OC(CO)C(O)C(O)C3O)CCC3(C)C(=CCC4C5(C)CCC(OC6OC(C(=O)O)C(OC7OC(CO)C(O)C(O)C7O)C(OC7OC(CO)C(O)C(O)C7O)C6O)C(C)(C)C5CCC43C)C2C1 (stereo not given)
inactive: activity change, negative = cytotoxicity (C33A) -2.64% [at 11.6 µM] | activity change, negative = cytotoxicity (CAOV3) 3.96% [at 11.6 µM] | activity change, negative = cytotoxicity (CASKI) 5.46% [at 11.6 µM] | activity change, negative = cytotoxicity (Es-2) -0.153% [at 11.6 µM] | activity change, negative = cytotoxicity (HeLa) 10.1% [at 11.6 µM] | activity change, negative = cytotoxicity (Hek293T) -1.3% [at 11.6 µM] | activity change, negative = cytotoxicity (JEG-3) -1.35% [at 11.6 µM] | activity change, negative = cytotoxicity (OV90) 3.02% [at 11.6 µM] | activity change, negative = cytotoxicity (PA-1) 16.1% [at 11.6 µM] | activity change, negative = cytotoxicity (SKOV3) 13.2% [at 11.6 µM] | activity change, negative = cytotoxicity (Tov-21-G) 1.15% [at 11.6 µM] | activity change, negative = cytotoxicity (Tov112D) 6% [at 11.6 µM]

COC1C(=O)CCC2(CO2)C1(O)C1(C)OC1CC=C(C)C (stereo not given)
inactive: Potency (C33A) | Potency (CAOV3) | Potency (CASKI) | Potency (Es-2) | Potency (HeLa) | Potency (Hek293T) | Potency (JEG-3) | Potency (OV90) | Potency (PA-1) | Potency (SKOV3) | Potency (Tov112D)

Cc1ccc(-c2ccc3c(ccc4sc5c(c43)NC[C@@H](C)NC5=O)n2)cn1
inactive: Potency (C33A) | Potency (CAOV3) | Potency (CASKI) | Potency (Es-2) | Potency (HeLa) | Potency (Hek293T) | Potency (JEG-3) | Potency (OV90) | Potency (PA-1) | Potency (SKOV3) | Potency (Tov-21-G) | Potency (Tov112D) | activity change, negative = inhibition ([3]; HiBiT) -1.05% | activity change, negative = inhibition ([3]; Viability) 10.5%

CC(C)c1cc(C(=O)N2CC[C@@H](NC(=O)C3CC3)C2)n[nH]1
inactive: Potency (C33A) | Potency (CAOV3) | Potency (CASKI) | Potency (Es-2) | Potency (HeLa) | Potency (Hek293T) | Potency (JEG-3) | Potency (OV90) | Potency (PA-1) | Potency (Tov-21-G) | Potency (Tov112D)

CC(=O)C1=CCC2C3CCC4CC(O[C@@H]5O[C@H](CO)[C@@H](O[C@@H]6O[C@@H](C)[C@H](O)[C@@H](O)[C@H]6O)[C@H](O)[C@H]5O[C@@H]5O[C@H](CO)[C@@H](O)[C@H](O)[C@H]5O)CCC4(C)C3CCC12C (stereo not given in full)
inactive: Potency (C33A) | Potency (CAOV3) | Potency (CASKI) | Potency (Es-2) | Potency (HeLa) | Potency (Hek293T) | Potency (JEG-3) | Potency (OV90) | Potency (PA-1) | Potency (SKOV3) | Potency (Tov-21-G) | Potency (Tov112D)

Cc1cc(O)cc(O[C@@H]2O[C@H](CO)[C@@H](O)[C@H](O)[C@H]2O)c1
inactive: Potency (C33A) | Potency (CAOV3) | Potency (CASKI) | Potency (Es-2) | Potency (HeLa) | Potency (Hek293T) | Potency (JEG-3) | Potency (OV90) | Potency (PA-1) | Potency (Tov-21-G) | Potency (Tov112D)

COc1ccc(CNC(=O)c2sc3nc(C)cc(C)c3c2N)cc1
inactive: Potency (C33A) | Potency (CAOV3) | Potency (CASKI) | Potency (Es-2) | Potency (HeLa) | Potency (Hek293T) | Potency (JEG-3) | Potency (OV90) | Potency (PA-1) | Potency (Tov-21-G) | Potency (Tov112D)

Cc1cccc(C)c1OCc1cc(C(=O)N2CCC(c3ccncc3)CC2)no1
inactive: Potency (C33A) | Potency (CAOV3) | Potency (CASKI) | Potency (Es-2) | Potency (HeLa) | Potency (Hek293T) | Potency (JEG-3) | Potency (OV90) | Potency (PA-1) | Potency (Tov-21-G) | Potency (Tov112D)

CC(C)C[C@H](CC(=O)NO)C(=O)N[C@@H](Cc1ccc2ccccc2c1)C(=O)N[C@@H](C)C(=O)NCCN
inactive: Potency (C33A) | Potency (CAOV3) | Potency (CASKI) | Potency (Es-2) | Potency (HeLa) | Potency (Hek293T) | Potency (JEG-3) | Potency (OV90) | Potency (PA-1) | Potency (Tov-21-G) | Potency (Tov112D)
